Measured values from PubChem BioAssay (Tox21).
Inconclusive results are not listed. Unmarked numbers belong to inactive results. The source made the active and inactive calls. Calls follow the shape of the dose curve; as a rule, active = well fitted curve in the direction sought with a large enough effect in the repeat runs; inconclusive = weak or mixed curves; inactive = no such curve, though single readings can be large; an effect the other way counts as inactive or inconclusive.

Biological target: Cytochrome P450 2C9 (Homo sapiens) (UniProt P11712)
Sequence (P11712 whole entry, looked up): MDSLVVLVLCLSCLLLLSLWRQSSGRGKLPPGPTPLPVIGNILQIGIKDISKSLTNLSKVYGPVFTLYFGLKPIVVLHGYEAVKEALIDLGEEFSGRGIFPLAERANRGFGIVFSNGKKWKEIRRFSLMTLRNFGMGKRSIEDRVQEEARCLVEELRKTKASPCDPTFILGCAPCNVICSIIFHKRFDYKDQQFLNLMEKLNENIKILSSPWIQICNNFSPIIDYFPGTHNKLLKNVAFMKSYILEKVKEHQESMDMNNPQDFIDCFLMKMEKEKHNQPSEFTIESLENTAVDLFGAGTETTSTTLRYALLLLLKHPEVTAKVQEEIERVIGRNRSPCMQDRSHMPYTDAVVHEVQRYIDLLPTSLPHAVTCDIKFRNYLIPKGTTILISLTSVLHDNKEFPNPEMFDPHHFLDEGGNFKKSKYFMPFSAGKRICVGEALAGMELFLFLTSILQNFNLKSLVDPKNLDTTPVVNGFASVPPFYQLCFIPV
Experiment: Cytochrome P450 Family 2 Subfamily C Member 9 (CYP2C9) small molecule antagonists: luciferase reporter qHTS assay (AID 1671198)
Conditions: P450-Glo CYP2C9 enzyme assay, luciferin luminescence; series mostly up to 53 µM; activity change, negative = inhibition: at the top concentration
Outline: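 CYP2C9 activity was measured with a P450-Glo proluciferin substrate. Enzyme–substrate mix was held with compound for 10 min at room temperature, then NADPH regeneration solution was added for 1 h at 37C. Luciferin product was read as luminescence.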
% is scaled to controls: 0 for no effect and ±100 for the full control effect; potency is read from the fitted curve at half-maximal effect.
Also: nearly all actives have a fitted effect of over 50% in size.

Structure (SMILES)	Potency	activity change, negative = inhibition
CCCCCCCCCCCC[N+](C)(C)CCCCCCCCCCCC	22.4 µM (active)	–
CN1CCC(Nc2ncc3ncnc(Nc4ccc(F)c(Cl)c4)c3n2)CC1	–	1.79%
CCCCCOC(=O)CCCC	–	-3.43% [at 115 µM]
COc1ccc(C(=O)/C(Br)=C\C(=O)O)cc1	25.2 µM (active)	–
O=c1c(-c2ccccc2)c1-c1ccccc1	17.4 µM (active)	–
COc1cc(-c2nc(NC(=O)c3cc4cc(C)cc(C)c4n3CC(=O)O)sc2CCC2CCCCC2)c(OC)cc1Cl	51.7 µM (active)	–
O=S1(=O)CC(Cl)(Cl)C(Cl)(Cl)C1	22.4 µM (active)	–
O=C1c2ccccc2Cc2ccccc21	16 µM (active)	–
CCCCCCCCCCCCCCCC[N+](C)(C)CCN(Cc1ccc(OC)cc1)c1ncccn1	30.9 µM (active)	–
NNc1nc(-c2ccc([N+](=O)[O-])cc2)cs1	5.64 µM (active)	–
CC1=C(/C=C/C(C)=C/C=C/C(C)=C/C=O)C(C)(C)CCC1	44.6 µM (active)	–
O=C(Oc1cccc2cccnc12)c1ccccc1	–	29.7%
CCC(N)(CO)CO	–	3.13% [at 115 µM]
O=c1[nH]sc2ccccc12	31.7 µM (active)	–
COC(=O)c1cc(Cl)ccc1OC	–	23.8%
O=[N+]([O-])c1ccccc1Nc1ccccc1	39.7 µM (active)	–
CCc1cc(SCc2sc(-c3ccc(C(F)(F)F)cc3)nc2CN2CCN(c3ccc(OC)cc3)CC2)ccc1OCC(=O)O	20 µM (active)	–
NC(=O)N1C(=O)C(C(=O)c2cc(Cl)cs2)c2cc(F)c(Cl)cc21 (stereo not given)	6.33 µM (active)	–
CCCN(CCC)c1c([N+](=O)[O-])cc(C(F)(F)F)c(N)c1[N+](=O)[O-]	20 µM (active)	–
N#CC1(c2ccc(F)cc2)CCC(=O)CC1	–	-6.89%
CC1=C(C(=O)OC(C)C)C(c2cccc([N+](=O)[O-])c2)C(C(=O)OC2CN(C(c3ccccc3)c3ccccc3)C2)=C(N)N1 (stereo not given)	1.38 µM (active)	–
Nc1ccc(N)c2ccccc12	3.99 µM (active)	–
CC1(C)CCC(C)(C)c2cc(C(=O)Nc3ccc(C(=O)O)cc3)ccc21	71 µM (active)	–
Cc1cc2c(cc1C(F)(F)F)N(C(=O)Nc1ccc(Oc3cccnc3C)nc1)CC2	11.4 µM (active)	–

Biological target: Cytochrome P450 1A2 (Homo sapiens) (UniProt P05177)
Sequence (P05177 whole entry, looked up): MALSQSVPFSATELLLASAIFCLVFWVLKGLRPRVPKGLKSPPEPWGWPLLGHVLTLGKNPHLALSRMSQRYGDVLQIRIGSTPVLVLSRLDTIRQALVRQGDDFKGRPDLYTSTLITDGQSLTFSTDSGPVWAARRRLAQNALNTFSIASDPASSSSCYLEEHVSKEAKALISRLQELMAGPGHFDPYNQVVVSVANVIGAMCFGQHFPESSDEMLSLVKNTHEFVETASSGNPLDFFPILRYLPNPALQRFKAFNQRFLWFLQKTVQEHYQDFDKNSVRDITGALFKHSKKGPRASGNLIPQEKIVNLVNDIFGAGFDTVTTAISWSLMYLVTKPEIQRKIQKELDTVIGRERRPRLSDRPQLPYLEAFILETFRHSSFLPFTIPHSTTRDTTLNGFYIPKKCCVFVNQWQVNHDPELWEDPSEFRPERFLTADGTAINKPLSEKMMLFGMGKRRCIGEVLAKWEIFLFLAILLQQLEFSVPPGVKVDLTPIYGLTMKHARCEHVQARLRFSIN
Experiment: Cytochrome P450 Family 1 Subfamily A Member 2 (CYP1A2) small molecule antagonists: luciferase reporter qHTS assay (AID 1671199)
Conditions: P450-Glo CYP1A2 enzyme, luciferin luminescence, 1 h; series mostly up to 53 µM; activity change, negative = inhibition: at the top concentration
Outline: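 Steps: enzyme-substrate mix dispensed; test compounds and furafylline control pinned in; 10 min room temperature; NADPH regeneration solution added, 1 h; reaction stopped with luciferin detection reagent; luminescence read after 20 min.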

Structure (SMILES)	Potency	activity change, negative = inhibition
CCCCCCCCCCCC(=O)NCCCN(C)C	35.6 µM (active)	–
CN1CCC(Nc2ncc3ncnc(Nc4ccc(F)c(Cl)c4)c3n2)CC1	–	-8.96%
CC(C)(C)C(=O)OCOC(=O)C1N2C(=O)CC2S(=O)(=O)C1(C)C (stereo not given)	–	-24.4%
CNCc1cc(F)ccc1Oc1ccc(Cl)c(Cl)c1	1 µM (active)	–
O=c1c(-c2ccccc2)c1-c1ccccc1	1.15 µM (active)	–
O=S1(=O)CC(Cl)(Cl)C(Cl)(Cl)C1	22.4 µM (active)	–
O=C1c2ccccc2Cc2ccccc21	0.452 µM (active)	–
C[C@H](CCC(=O)O)[C@H]1CC[C@H]2[C@@H]3CC[C@@H]4C[C@H](O)CC[C@]4(C)[C@H]3CC[C@]12C	inactive	–
CCCCCCCCCCCCCCCC[N+](C)(C)CCN(Cc1ccc(OC)cc1)c1ncccn1	–	-18.9%
NNc1nc(-c2ccc([N+](=O)[O-])cc2)cs1	3.99 µM (active)	–
O=C(Oc1cccc2cccnc12)c1ccccc1	17.4 µM (active)	–
O=c1[nH]sc2ccccc12	31.7 µM (active)	–
COC(=O)c1cc(Cl)ccc1OC	2.88 µM (active)	–
O=[N+]([O-])c1ccccc1Nc1ccccc1	5 µM (active)	–
CCc1cc(SCc2sc(-c3ccc(C(F)(F)F)cc3)nc2CN2CCN(c3ccc(OC)cc3)CC2)ccc1OCC(=O)O	–	-2.05% [at 115 µM]
NC(=O)N1C(=O)C(C(=O)c2cc(Cl)cs2)c2cc(F)c(Cl)cc21 (stereo not given)	17.8 µM (active)	–
N#CC1(c2ccc(F)cc2)CCC(=O)CC1	–	-17.6%
Nc1ccc(N)c2ccccc12	2.52 µM (active)	–
O=C(O)c1cc(O)c2c(c1)C(=O)c1cccc(O)c1C2=O	36.7 µM (active)	–
CC1(C)CCC(C)(C)c2cc(C(=O)Nc3ccc(C(=O)O)cc3)ccc21	–	-8.91% [at 115 µM]
Nc1ccc2cc(S(=O)(=O)O)cc(O)c2c1N=Nc1ccccc1C(F)(F)F	39.9 µM (active)	–
CC(=O)OCC(C)OC(C)=O (stereo not given)	–	-10.8% [at 115 µM]
CC(C)CCCCCCCCCCCCCCC(=O)O	–	-11.1% [at 115 µM]

Biological target: Voltage-gated inwardly rectifying potassium channel KCNH2 (Homo sapiens) (UniProt Q12809)
Sequence (Q12809 whole entry, looked up): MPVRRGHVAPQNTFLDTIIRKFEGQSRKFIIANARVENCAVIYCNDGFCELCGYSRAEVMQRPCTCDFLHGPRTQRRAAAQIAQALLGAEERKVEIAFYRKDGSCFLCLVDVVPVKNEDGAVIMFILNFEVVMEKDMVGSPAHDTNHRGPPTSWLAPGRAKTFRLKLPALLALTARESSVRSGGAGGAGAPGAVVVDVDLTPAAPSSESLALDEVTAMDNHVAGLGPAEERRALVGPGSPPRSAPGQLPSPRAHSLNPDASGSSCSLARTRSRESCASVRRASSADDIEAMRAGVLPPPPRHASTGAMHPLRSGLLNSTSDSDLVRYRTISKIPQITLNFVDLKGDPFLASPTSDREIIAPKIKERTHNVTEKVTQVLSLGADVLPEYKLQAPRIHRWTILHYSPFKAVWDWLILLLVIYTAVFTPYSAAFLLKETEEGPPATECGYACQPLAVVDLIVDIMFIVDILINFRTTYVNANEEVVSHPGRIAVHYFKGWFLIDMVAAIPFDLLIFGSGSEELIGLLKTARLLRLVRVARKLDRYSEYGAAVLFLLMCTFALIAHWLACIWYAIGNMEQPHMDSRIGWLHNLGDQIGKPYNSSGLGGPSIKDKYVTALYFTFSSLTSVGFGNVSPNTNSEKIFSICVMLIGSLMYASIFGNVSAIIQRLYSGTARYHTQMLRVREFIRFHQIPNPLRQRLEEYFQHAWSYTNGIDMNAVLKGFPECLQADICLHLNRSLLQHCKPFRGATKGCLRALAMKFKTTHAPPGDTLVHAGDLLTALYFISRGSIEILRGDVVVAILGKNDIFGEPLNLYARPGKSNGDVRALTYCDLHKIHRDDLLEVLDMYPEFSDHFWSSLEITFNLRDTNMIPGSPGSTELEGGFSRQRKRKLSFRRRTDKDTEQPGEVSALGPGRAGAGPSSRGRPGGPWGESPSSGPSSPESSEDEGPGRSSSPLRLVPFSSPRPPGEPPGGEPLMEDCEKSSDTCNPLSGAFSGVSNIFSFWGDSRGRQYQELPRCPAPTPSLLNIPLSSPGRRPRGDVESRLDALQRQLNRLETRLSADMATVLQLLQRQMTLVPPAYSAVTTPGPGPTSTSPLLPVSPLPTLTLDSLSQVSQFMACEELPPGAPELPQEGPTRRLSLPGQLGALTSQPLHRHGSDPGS
Experiment: Human Ether-a-go-go-Related Gene (hERG) channel small molecule antagonists: fluorescence cell-based qHTS assay (AID 1671200);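 as to activity change, negative = inhibition: hERG-expressing U2OS cells given a thallium stimulus after FluxOR II dye loading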
Conditions: hERG-U2OS cells, FluxOR thallium flux fluorescence; series mostly up to 76.8 µM; activity change, negative = inhibition: at the top concentration
Outline: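 U2OS cells expressing the channel were plated at 1000 cells/well, incubated overnight at 37 C, then loaded with FluxOR II thallium-sensitive dye for 1 h at room temperature in the dark, with a further 10 min at room temperature before stimulation.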

Structure (SMILES)	Potency	activity change, negative = inhibition
CCCCCCCCCCCC(=O)NCCCN(C)C	13.8 µM (active)	–
CN1CCC(Nc2ncc3ncnc(Nc4ccc(F)c(Cl)c4)c3n2)CC1	–	-21.5% [at 35.3 µM]
CC(C)(C)C(=O)OCOC(=O)C1N2C(=O)CC2S(=O)(=O)C1(C)C (stereo not given)	–	2.36% [at 35.3 µM]
CCCCCOC(=O)CCCC	–	0.841%
O=c1c(-c2ccccc2)c1-c1ccccc1	–	9.25% [at 35.3 µM]
COc1cc(-c2nc(NC(=O)c3cc4cc(C)cc(C)c4n3CC(=O)O)sc2CCC2CCCCC2)c(OC)cc1Cl	–	0.0853%
O=S1(=O)CC(Cl)(Cl)C(Cl)(Cl)C1	–	-24.2%
O=C1c2ccccc2Cc2ccccc21	–	-2.08%
Oc1ccc(C2(c3ccc(O)cc3)CC3CC2C2CCCC32)cc1 (stereo not given)	–	-3.83%
NNc1nc(-c2ccc([N+](=O)[O-])cc2)cs1	19.5 µM (active)	–
O=C(Oc1cccc2cccnc12)c1ccccc1	–	-7.57% [at 35.3 µM]
O=c1[nH]sc2ccccc12	49 µM (active)	–
COC(=O)c1cc(Cl)ccc1OC	–	2.14% [at 35.3 µM]
O=[N+]([O-])c1ccccc1Nc1ccccc1	54.6 µM (active)	–
CCc1cc(SCc2sc(-c3ccc(C(F)(F)F)cc3)nc2CN2CCN(c3ccc(OC)cc3)CC2)ccc1OCC(=O)O	4.36 µM (active)	–
NC(=O)N1C(=O)C(C(=O)c2cc(Cl)cs2)c2cc(F)c(Cl)cc21 (stereo not given)	–	1.06%
N#CC1(c2ccc(F)cc2)CCC(=O)CC1	–	-0.229% [at 35.3 µM]
Nc1ccc(N)c2ccccc12	–	0.0033%
O=C(O)c1cc(O)c2c(c1)C(=O)c1cccc(O)c1C2=O	–	-12.7%
Nc1ccc2cc(S(=O)(=O)O)cc(O)c2c1N=Nc1ccccc1C(F)(F)F	–	4.12%
CC(=O)OCC(C)OC(C)=O (stereo not given)	–	0.872%
CC(C)CCCCCCCCCCCCCCC(=O)O	–	-1.37%
Cc1nc(-c2ccc3c(c2)CCN(CCC2CCC(NC(=O)/C=C/c4ccc(F)cc4)CC2)CC3)no1 (stereo not given)	0.873 µM (active)	–
